Source: PubChem BioAssay (NCI)
The panel holds about 79,000 compounds, 15% with a hit somewhere; the sample as a whole holds those more often. Rule as the data show it: active = growth inhibition above about 70%; inactive = the rest.

How the values were obtained:
[1] = NCI Yeast Anticancer Drug Screen. Data for the rad50 strain (AID 155);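 also: 0% = growth of vehicle-only cultures of the same strain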; details: S. cerevisiae rad50 strain growth inhibition; at 50.0 µM; hits give high values
Summary of the method: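 A DNA repair-deficient yeast mutant serves as the test organism; compound-induced growth inhibition is calculated against vehicle-treated cells.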

[2] = NCI Yeast Anticancer Drug Screen. Data for the mec2-1 strain (AID 157); details: S. cerevisiae mec2-1 strain, at 50.0 µM, hits give high values
Summary of the method: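 Mutant yeast (mec2-1) grown with compound; growth inhibition relative to vehicle control reported.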

[3] = NCI Yeast Anticancer Drug Screen. Data for the sgs1 mgt1 strain (AID 161);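 also: 0% = growth of cultures given vehicle only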; details: S. cerevisiae sgs1 mgt1 strain, at 50.0 µM, hits give high values
Summary of the method: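 Growth of a repair-deficient yeast mutant was monitored after compound treatment and expressed as inhibition relative to vehicle-treated cultures.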

[4] = NCI Yeast Anticancer Drug Screen. Data for the cln2 rad14 strain (AID 165);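 also: 0% = growth equal to vehicle treated cultures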; details: S. cerevisiae cln2 rad14 strain, at 50.0 µM, hits give high values
Summary of the method: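 Readout is yeast growth inhibition versus vehicle-treated controls, using a strain with cln2 and rad14 alterations exposed to compound.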

[5] = NCI Yeast Anticancer Drug Screen. Data for the bub3 strain (AID 167); details: S. cerevisiae bub3 mutant strain, at 50.0 µM, hits give high values
Summary of the method: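 Inhibition values come from growth of compound-treated mutant yeast normalised to vehicle-treated controls.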

[6] = NCI Yeast Anticancer Drug Screen. Data for the mlh1 rad18 strain (AID 175); details: S. cerevisiae mlh1 rad18 strain growth inhibition; at 50.0 µM; hits give high values
Summary of the method: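 Genetically defined yeast (DNA repair-deficient) exposed to compounds; growth inhibition determined relative to vehicle.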

Measured: growth inhibition

NC(=O)N/N=C\c1ccco1
inactive: [1] 26.1% | [2] -9.8% | [3] -13.3% | [4] -11.4% | [5] -14.3% | [6] 13.1%

CNC(=S)NC(C)(C)C
inactive: [1] -14% | [2] -17.3% | [3] -20.6% | [4] -29.2% | [5] -18.8% | [6] -20%

C[C@@H](c1ccccc1)[C@@H](C(=O)O)c1ccccc1
inactive: [1] 8.3% | [2] 5.4% | [3] 8.3% | [4] -38.6% | [5] -5.65% | [6] 29.7%

O=C(O)CCCc1ccccc1
inactive: [1] 5.1% | [2] -6.2% | [3] 2.05% | [4] -7.65% | [5] 6% | [6] 11.3%

CC1(O)OC(COc2ccc(Cl)cc2)COC1O (configuration not stated)
inactive: [1] 0.55% | [2] -8.65% | [3] 4.7% | [4] 8.55% | [5] -9.7% | [6] 18.9%

COc1ccc2c(c1)CCc1c-2n[nH]c1-c1[nH]nc2c1CCc1cc(OC)ccc1-2
inactive: [1] 0.5% | [2] 0.35% | [3] -11.2% | [4] -5.55% | [5] -16.1% | [6] -5%

O=C(CS)Nc1ccc2ccccc2c1
inactive: [1] 3.5% | [2] -0.85% | [3] 22% | [4] -36.9% | [5] -7.85% | [6] -1.15%

CC1C(=O)c2ccccc2CC1C(=O)O (configuration not stated)
inactive: [1] -1.6% | [2] -15.6% | [3] 7.8% | [4] -22.2% | [5] -5.1% | [6] -21%

CC1(C)/C(=C\CO)C2CCC1C2 (configuration not stated)
inactive: [1] 12.7% | [2] 0.05% | [3] 1.95% | [4] -4.95% | [5] -2.65% | [6] 3.7%

O=C(CCNNC(=O)c1ccncc1)NCc1ccccc1
inactive: [1] 8.25% | [2] 11.6% | [3] 11.9% | [4] -46% | [5] -9.8% | [6] 7.3%

CCOC(=O)C1=C(Nc2ccc(Br)cc2)C(=O)N(CC)C1
inactive: [1] 12.7% | [2] 1.2% | [3] 33% | [4] 14.9% | [5] 42.7% | [6] 19.1%

S=c1sc2ccccc2n1CN1CCCCC1
inactive: [1] 7.7% | [2] 14.8% | [3] 45% | [4] 10.6% | [5] 25.3% | [6] 15.8%

CCN(CC)C(=O)/C=C(/C)c1ccccc1
inactive: [1] -12.6% | [2] -2.65% | [3] -22.2% | [4] -6.95% | [5] 4.25% | [6] -29.8%

COC(=O)c1ccc(NC(=O)CCl)cc1
inactive: [1] 44.8% | [2] 37% | [3] 50% | [4] 49% | [5] 32.7% | [6] 45.5%

COC(=O)c1ccccc1N(C)C
inactive: [1] 0.55% | [2] -11.2% | [3] -3.8% | [4] 2.4% | [5] 2.65% | [6] 0.9%

CN(C)c1ccc(C(c2ccc(O)cc2)c2ccc(N(C)C)cc2)cc1
inactive: [1] -10.4% | [2] -37.1% | [3] -17.9% | [4] -38.6% | [5] -3% | [6] -6.5%

CCOC(=O)c1cc2cccc(OC)c2oc1=O
inactive: [1] 6.15% | [2] 3.45% | [3] -5.65% | [4] -4.75% | [5] 12.8% | [6] -0.2%

CC(C)=C(NC(=O)c1ccccc1)C(=O)O
inactive: [1] 14.1% | [2] 0.35% | [3] -5.25% | [4] 22% | [5] -2.7% | [6] 12.9%

CC1=CC(=O)c2ccccc2C1=O
inactive: [1] 14.4% | [2] 15.3% | [3] 0.1% | [4] 13.2% | [5] 25.6% | [6] 18.2%

C=CCNc1nnc(C)s1
inactive: [1] 14.9% | [2] 19.7% | [3] -21.6% | [4] -16.2% | [5] -15% | [6] -5.35%

CSC[C@H](NC(=O)COc1cccc2cnccc12)C(=O)NC(Cc1ccccc1)C(O)C(=O)N1CSC[C@H]1C(=O)NC(C)(C)C (some centres not stated)
inactive: [1] -34.3% | [2] -17.2% | [3] -28.9% | [4] 17.6% | [5] 2.3% | [6] -51.4%

Cc1cc(N)ccc1-c1ccc(N)cc1C
inactive: [1] -3% | [2] -6.45% | [3] 4.45% | [4] -39% | [5] -23.1% | [6] 37.8%

Cc1ccc(Cl)cc1NC(=O)N(C)CCO
inactive: [1] 6.3% | [2] 7.65% | [3] 9.9% | [4] 16.6% | [5] 4.05% | [6] 22.7%

O=c1c2ccccc2c(Br)c(Br)c2ccccc12
inactive: [1] 11.4% | [2] -12.4% | [3] 15.6% | [4] 3.3% | [5] 9.15% | [6] 27.4%

C/C=C/CC(C)C(O)C1C(=O)NC(CC)C(=O)N(C)CC(=O)N(C)C(CC(C)C)C(=O)NC(C(C)C)C(=O)N(C)C(CC(C)C)C(=O)NC(C)C(=O)NC(C)C(=O)N(C)C(CC(C)C)C(=O)N(C)C(CC(C)C)C(=O)N(C)C(C(C)C)C(=O)N1C (configuration not stated)
inactive: [1] 17.3% | [2] 8.3% | [3] -5.45% | [4] 25.6% | [5] 22.7% | [6] 18.1%

CCCC(=O)Nc1ccc2c(c1)CN1C(=O)c3ccccc3C1=N2
inactive: [1] -11.7% | [2] 1.8% | [3] 7.75% | [4] 5.15% | [5] -1.65% | [6] -7.15%

COc1ccc(/C=C/c2cccc[n+]2C)cc1
inactive: [1] 1.35% | [2] 1.3% | [3] -7.1% | [4] 0.55% | [5] -9.9% | [6] -11.2%

COC1=CC(=O)c2nc(Cl)ccc2C1=O
inactive: [1] 29% | [2] 9.95% | [3] 35.2% | [4] -1% | [5] 11.8% | [6] 24.6%

CCn1c(=O)n(C)c2c(=O)n(C)c(=O)n(C)c21
inactive: [1] 21.6% | [2] -3.8% | [3] -13.3% | [4] 1% | [5] 1.4% | [6] 2.2%

CCCCC1(CC)COC(CCC)OC1 (configuration not stated)
inactive: [1] 26.4% | [2] 2.15% | [3] 12.7% | [4] -22.6% | [5] -12.2% | [6] 11.5%

CCOc1ccc(Br)cc1/C=N\N=C\c1cc(Br)ccc1OCC
inactive: [1] -9.15% | [2] -29.2% | [3] -1.65% | [4] 13.3% | [5] 4.25% | [6] -10.3%

Nc1nc(N)c2cc(S(=O)(=O)c3cccc(C(F)(F)F)c3)ccc2n1
inactive: [1] 34% | [2] 24.9% | [3] 7.4% | [4] 11.2% | [5] -15.4% | [6] -59.4%

CCOC(=O)C1OC1c1ccccc1 (configuration not stated)
inactive: [1] 24.5% | [2] -6.45% | [3] -2.3% | [4] -4.5% | [5] -3.9% | [6] 22.9%

CN(C)C(=O)Oc1cccc([N+](C)(C)C)c1
inactive: [1] -1.5% | [2] -8.2% | [3] 5.95% | [4] -60.9% | [5] 0.2% | [6] -5.35%

CC(=O)Nc1cccc(Cl)c1C
inactive: [1] 17.6% | [2] 11.7% | [3] 1.35% | [4] 4.9% | [5] 8.85% | [6] -0.35%

O=C(N/N=C/c1ccccc1O)Nc1nn[nH]n1
inactive: [1] -15.8% | [2] -10.2% | [3] 16.1% | [4] -7.8% | [5] 0.85% | [6] 9%

O=S(=O)(O)C(Nc1ccccc1)c1ccccc1 (configuration not stated)
inactive: [1] -4.35% | [2] -27.7% | [3] 9.5% | [4] -0.25% | [5] 16% | [6] -11.6%

CCCOC(=O)C(O)c1ccccc1 (configuration not stated)
inactive: [1] 16.2% | [2] -6.25% | [3] -5.5% | [4] -24.1% | [5] -13.2% | [6] 14.8%

CCCNC(=O)c1ccc(S(N)(=O)=O)cc1
inactive: [1] -1.5% | [2] 1% | [3] -13.2% | [4] -4.55% | [5] 2.55% | [6] -0.25%

O=C1OC(=O)C2C1C1(Cl)C(Cl)=C(Cl)C2(Cl)C2C(=O)OC(=O)C21 (configuration not stated)
inactive: [1] 2.45% | [2] 12.4% | [3] 17.9% | [4] -9.45% | [5] 25.3% | [6] -1.75%

C=C1CC/C=C(\C)C(=O)C[C@@H]2[C@@H]1CC2(C)C
inactive: [1] 5.85% | [2] 11.8% | [3] 20.2% | [4] 18.6% | [5] 15.3% | [6] -43.1%

c1cc[n+](C2c3ccccc3C([n+]3ccccc3)c3ccccc32)cc1 (configuration not stated)
inactive: [1] 25.2% | [2] 18.8% | [3] 16.9% | [4] -23.9% | [5] 28% | [6] 41.5%
